# Reference: the supplement of paper PMC11417369
# The full ranking holds about 25,000 sequences; the median of “ln(normalized median fluorescence intensity)” is about 9.3, and the highest 2% start at about 10. The sample holds the highest values, similar sequences and a random draw of the others, so the mix is not that of the screen.
# Test system: PF3D7_0420300 AP2 domain 1 (GST-tagged)
# Experiment: gcPBM binding intensity (ln(normalized median fluorescence intensity)); higher = stronger DNA binding
# Outline: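 Binding intensity is defined as the maximum Masliner-normalised natural-log median intensity across replicate spots for either probe orientation. It was measured on an Agilent 4 × 180k array of primer-extended double-stranded 36-bp intergenic genomic probes and negative controls, to which GST-tagged P. falciparum DNA-binding domains made in E. coli were applied for 1 h in 1× PBS with 1% milk, 0.2 mg/ml BSA, 0.5% salmon testes DNA and 0.03% Triton X-100. Detection was by Alexa488 anti-GST antibody and scanning at 488 nm.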
row,Sequence,gcPBM binding intensity (ln)
1,CAAATACCCGGACACACACACACAAAAAAAAAAAAA [CACACA_site4441],9.99
2,TATATATACATATACACACACACACCCATATATATA [CACACA_site2246],10.2
3,CTTTTTTTTTTGTATTGTACTTTATTTTTACATCGT [XGTACX_site2918],9.65
4,TATGGTAACATATGCTGTACAATATAATATGTTTAA [XGTACX_site1601],9.11
5,TGGTAATACCCATACACACACACATACACATATATA [CACACA_site8877],10.1
6,ATATATATGTATAATCGTACAGTTAACGTATTCTTA [XGTACX_site5649],9.26
7,AAAAAACAAAAACACACACACACATATATATATATA [CACACA_site3654],10.2
8,TTTGATAAATGATACACACACAATATTTATAAAATA [CACACA_site7040],9.72
9,TTAAATATAAAAAGTAGTACATTTATATTTACCATA [XGTACX_site2962],8.96
10,TTAAAACCAAAACACAGTACATATATATATATATAT [XGTACX_site5668],9.4
11,AAAATTTTCTTTTTATGTACACATAATTTTACCGGA [XGTACX_site5276],9.18
12,TTTTTCTGTTCTTTTTGTACTTAAATATATTTATTT [XGTACX_site5658],9.57
13,AAAAAAAAAAAACACACACACACACCGATACATACA [CACACA_site8849],10.3
14,AAAAAGAAAAAACTTACACACATATATACACCCATG [CACACA_site8079],10.1
15,CCCATGTAATATTAAACACACACTCATATAACACAA [CACACA_site7906],9.71
16,TATACTCATGGACACACACACATACACAGACATACA [CACACA_site5024],9.92
17,CATATATAAAAAAACACACACATATATATATATATA [CACACA_site1195],9.63
18,ACCTTTGATATATACACACACATAAAAAAAATATAT [CACACA_site6952],9.93
19,AAGGATATAACATACACACACACACCGATATATATA [CACACA_site6136],10.2
20,AAAAAAAAATATCACACACACATAAATATAAACCAA [CACACA_site2279],10.1
21,AAAATAAAATATTTCTGTACTTATAACTATTCTATA [XGTACX_site8007],9.14
22,ATACATCAAGGACACACACACACACCCACACCCACA [CACACA_site8013],10.3
23,AACAAAATTGAAGGAACACACATACAGATATATATA [CACACA_site4264],9.81

row,Sequence,gcPBM binding intensity (ln)
1,GAAATACCGGAAAGCAAACACACATTTTAAAACCAT [CACACA_site3861],9.68
2,AAACAAAAAATATATACACACTAAACATAAAAAAAA [CACACA_site4185],9.83
3,TTTCTTATATAAGTGTACTAAAATATATATATGCAA [GTGCAC_negctrl_site546],9
4,CAATCAAAGAAACACACACACACCTAAACATAAAAG [CACACA_site2756],10.2
5,ATGTGATGTTATATATGTACTTATTTTTTAATAAGG [XGTACX_site1786],9.25
6,CACAAACAAAAACACACACACACACCGACAAAAATG [CACACA_site5362],10
7,CATACACCCATACATACACACATACAGATATATATA [CACACA_site5123],9.74
8,GCAACAAAAAATCAGACATGCATTTTAAAATGAATA [TGCATGCA_site846],9.14
9,TTATACTAAATGAACACACACACATATATATATATA [CACACA_site99],9.81
10,TCATAAATTAAACACACACACACATCTGGATACCCC [CACACA_site9096],10.3
11,AATAAAGCAATAAATACACACATATATATATATATA [CACACA_site2934],9.31
12,AGAAATACAAAATAAATATAAGAAACAAAATATTTA [CACACA_negctrl_site780],9.42
13,GTTTATATATTATAAAGTACATATGAATTTAATAAT [XGTACX_site3601],9.01
14,TGTAGAAATGGGTGCACACACATATAAAATCTATAT [CACACA_site7224],9.66
15,TTGTATATACTATACACACACATACATACATACATA [CACACA_site814],9.85
16,AAAAAAATAAAACACACACACAAAAAAATAAAAATA [CACACA_site465],10.2
17,TATATATAAAAACACACACACACACCCTATAATTAT [CACACA_site4063],10.3
18,TATAAATATATATATACACACACATACACAAAAAAA [CACACA_site9191],10.2
19,ATAAATGACAGACACACACACAAAAAAAAAAAACAA [CACACA_site2626],10.2
20,ATTTAATACAAATACACACACAAATAAATACAGATA [CACACA_site5956],10.2
21,TAAACAGACATACATACACACATACATACAGACATA [CACACA_site6997],9.88
22,CAAATACATAGACACACACACATATACATATTTATA [CACACA_site7610],10
23,CATATAAATAGACACACACACACATATAAATAAATA [CACACA_site7156],10.3

row,Sequence,gcPBM binding intensity (ln)
1,CTATAAATGAATGTTTGTACTTAATAATAAAAGAAA [XGTACX_site3170],9.06
2,TACACGCTAAAATACACACACACACCCACATATATA [CACACA_site4153],10.2
3,AAAAAACACGGACACACACACATATACATACATACA [CACACA_site5470],10.1
4,ATCGTAGTATAATATGAACACACACCCACCCACAAA [CACACA_site8616],10.2
5,ATTTATAAAACAGGCACACATATAATAAATTTTATA [CACACA_site2600],9.54
6,AAAGAAATGAAATATACACACATACATATATACATA [CACACA_site9335],9.81
7,TAAAAGGATACATATACACACATATATATATATATA [CACACA_site2791],9.32
8,AATAAAATAAAATACACACATACATACATACAAATG [CACACA_site2438],10.2
9,TGAATTCGTCAAAAGCGTACATATAATATCTTCTTG [XGTACX_site8842],9.19
10,CACCCACACCAACACACACACATATATATATATATA [CACACA_site362],10.1
11,ATATAAATTCAAATTACACACATTTATTTTTTTTAC [CACACA_site53],9.44
12,TTTAAAAAAATTCATGCACACGAAATAAAAAGCACC [CACACA_site8214],9.71
13,GAATAAAAAATTGGCACACATAAATATATGGATATA [CACACA_site3047],9.46
14,AATATGAACAGACACACACACACAAAAAAAAAAAAA [CACACA_site2012],10
15,AGTATATAAAATACTGTATCGATGGGGGAGGGCGCA [CACACA_negctrl_site1612],10
16,AATATAAAAAATAATACACACACATGGCGACAAAAT [CACACA_site8765],10.2
17,AATATTAAAATATAAACACACAAAATTCAATTATAT [CACACA_site5971],9.61
18,AAGGGAAAATAATAAAAGAAAAAGAAAAAAAAAAAA [CACACA_negctrl_site1518],9.21
19,ATATAATAAAATGACACACGCATATATATATATATA [CACACA_site2789],9.33
20,TATATTATTTATTAGACACACATTATTAAAATATTT [CACACA_site4737],9.19
21,CACATACAGACATACACACACATATAGATTAATATA [CACACA_site6399],9.93
22,GTAATTTTATATGGTTGTACATATATATATATATAT [XGTACX_site6659],9.32
23,AACAAATACAGACACACACACACACCCAAAAAAAAA [CACACA_site515],9.99

row,Sequence,gcPBM binding intensity (ln)
1,CCTCATATTATAGACACACACAAAAAAAATAAAAAA [CACACA_site180],9.74
2,TAGTATAATATGAACACACACACACGCACAAAAAAA [CACACA_site7035],10.1
3,CTTATATTAAAACACACACACGCACAAAACAGAAAT [CACACA_site1462],10.2
4,AAAAAAAACGAACACACACACATTCAATATAAAACA [CACACA_site6170],10.2
5,TATTTATATTTATATACACACATACATATTTATATT [CACACA_site6535],9.57
6,TAAATAAATAAAAAAACACACATATAAATATAAATA [CACACA_site7815],9.61
7,TTTTTGCAAAAAGAAATAATTTTATTTTAGTTCGGA [CACACA_negctrl_site1718],8.78
8,AAAATATATACACAAACATGCATATAATAAATAAAT [TGCATGCA_site711],9.48
9,AAAAAGAAAAAAAACACACACAAATATAAATAAATA [CACACA_site1183],9.98
10,GACCCCATATACATATGTACATACATAATATATATA [XGTACX_site1817],9.57
11,GGTCTTTTCAACACACGTACATAAAAATATTATACA [XGTACX_site5360],9.47
12,CGCATACACAGACACACACACACATATAAATATGTA [CACACA_site6444],9.92
13,ACATTTATATATAATTGTACCCTACATTCTCTTTTT [XGTACX_site189],9.5
14,GGCATACACGAACACACACACACACGCACATATATA [CACACA_site6426],10.3
15,TTAATATAACTTTTTGCACACTTAATTTTTTTTTTT [CACACA_site3364],9.44
16,TATAAATAGAGACACACACACATATAAATAAATATT [CACACA_site7854],10.1
17,TACACTTTTTTTTGTACACACTAAAAAGATTAACAA [CACACA_site6037],9.07
18,AAACTTGACGGACACACACACACATATATAAAAAAA [CACACA_site4577],10
19,TATAAATTTATAAATAGTACATATATTTATATATAT [XGTACX_site6433],9.07
20,AACATTATAGGACACACACACACATATATATATATA [CACACA_site4721],10.2
